# Laboratory results as given in PubChem BioAssay.
# Assay: small-molecule microarray binders of probe aLefty2, primary screen, biochemical, biotinylated probe, 635/667 nm fluorescence (AID 1094);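 also: score merges spot fluorescence near 667 nm with spot signal-to-noise ratio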
# Details: higher = more signal
row,SMILES,composite z-score
1,CCCCC(=O)N(Cc1ccccc1F)[C@@H]1CC(C(=O)NCCO)=C[C@H](Oc2c(I)cc(CO)cc2OC)[C@H]1O,-0.0718
2,COc1ccc([Si](C)(C)[C@H]2[C@H](CCO)O[C@@]3(C(=O)N(Cc4cccc(N5C(=O)c6cccc7cccc5c67)c4)c4ccccc43)[C@@H]2C)cc1,-0.205
3,CC(C)C(CO)N1C(=O)[C@@H]2[C@H]3C(=O)OCC=C[C@H]3OC23C=CCN(c2ccc4ccccc4c2)C(=O)[C@@H]13 (stereo partly drawn),-0.192
4,CCOC(=O)C[C@H]1[C@H](OC(=O)c2ccccc2-c2ccccc2)[C@@H](NC(=O)c2ccc(-c3ccccc3)cc2)c2cc(OCCCO)ccc2N1C(=O)c1ccccc1,-0.0888
5,CN(C)CCCC[C@@H]1NC(=O)[C@@H]2C[C@H](C(=O)NCCCCCCN)[C@H](c3ccc(O)cc3)N2C1=O,0.892
6,CN1C(=O)C2C(C1=O)C1C=C(c3ccc(CO)cc3)C2C(C2CC2)N1Cc1sc2ccccc2c1Cl (stereo not drawn),0.252
7,O=C1C2C=CC(C(O)c3ccc(B(O)O)cc3)N(Nc3ccc([N+](=O)[O-])cc3)C2C(=O)N1c1ccccc1 (stereo not drawn),0.143
8,CCCNC(=O)[C@@]1(C)c2ccccc2C(=O)N(Cc2ccc(OC(F)(F)F)cc2)[C@H]1c1ccc(CO)cc1,0.0241
9,[N-]=[N+]=NCc1ccccc1[C@H]1OC(c2ccc(OCCCO)cc2)=N[C@@]1(Cc1ccccc1)C(=O)O,0.0869
10,CCCC[C@@H]1C[C@H]1[C@@H](NC(=O)c1ccccc1)c1ccc(-c2ccccc2)cc1,-0.12
11,C=C(CCCC)/C(=C/C[C@H](OC(C)=O)c1ccc(CO)o1)c1cc(C(=O)OC)ccc1OC,-0.0371
12,COc1ccc([Si](C)(C)[C@@H]2[C@@H](CC(=O)N3Cc4ccccc4C[C@H]3CO)O[C@]3(C(=O)N(Cc4cccc(N5C(=O)COc6ccccc65)c4)c4ccccc43)[C@H]2C)cc1,-0.15
13,C=C(C)[C@@H]1CC=C(C(O)C2C=CC3C(=O)N(Cc4ccccc4)C(=O)C3N2n2cnnc2)CC1 (stereo partly drawn),0.0864
14,C=C(C(=O)CC[C@@H](OC(C)=O)c1ccc(OCCO)cc1)C(C)C,-0.114
15,COc1ccc(C(=O)Nc2cccc(CN3C(=O)[C@@]4(O[C@@H](CC(=O)N5Cc6ccccc6C[C@H]5CO)[C@H]([Si](C)(C)c5ccc(OC)cc5)[C@H]4C)c4ccccc43)c2)cc1,0.0327
16,CC[C@@H]1C=C(C(=O)O)[C@H](c2ccc(C(C)C)cc2)N1S(=O)(=O)c1ccc(C)cc1,0.678
17,[N-]=[N+]=NCc1ccccc1C[C@]1(C(=O)NCC(O)CO)COC(c2ccc(OCCCO)cc2)=N1 (stereo partly drawn),0.841
18,[N-]=[N+]=Nc1ccccc1[C@@H]1OC(c2ccc(OCCCO)cc2)=N[C@]1(CCS(=O)(=O)c1ccccc1)C(=O)N1CCCCC1,0.799
19,O=C1OCCC/C=C\[C@H]2OC34C=CCN(Cn5nnc6ccccc65)C(=O)[C@H]3N(CCCO)C(=O)[C@@H]4C12 (stereo partly drawn),-0.225
20,C=CCC(OC(C)=O)[C@@H]1[C@@H](N(Cc2cc3ccccc3o2)C(=O)c2cccc3ccccc23)c2cc(OCCCO)ccc2N1C(=O)Cc1ccc(OC)cc1 (stereo partly drawn),-0.0745
21,Cc1ccc(N2C(=O)c3ccccc3[C@@H](C(=O)NCC(C)C)[C@@H]2c2ccc(CO)cc2)nc1,-0.186
22,COCCOC(=O)N1C(=O)[C@@]2(c3ccccc31)[C@H](c1ccc(O)cc1)N1[C@H](c3ccccc3)[C@H](c3ccccc3)OC(=O)[C@H]1[C@@H]2C(N)=O,-0.126
23,CN(C)CCCC[C@@H]1NC(=O)[C@@H]2C[C@H](C(=O)NCCCCCN)[C@H](c3ccc(O)cc3)N2C1=O,-0.0862
24,COCCOC(=O)N1C(=O)[C@@]2(c3cc(C#CCCO)ccc31)[C@H](C(=O)NC[C@H](O)c1ccccc1)[C@H]1C(=O)O[C@H](c3ccccc3)[C@H](c3ccccc3)N1[C@@H]2c1ccc(OCCO)cc1,0.0129
25,O=C1C2C=CC(C(O)C3CC=CCC3)N(n3cnnc3)C2C(=O)N1Cc1ccccc1 (stereo not drawn),-0.223
26,CC(C)C(O)C1C=CC2C(=O)N(C)C(=O)C2N1N1CCCCC1 (stereo not drawn),0.169
27,COC(=O)[C@@]1(Cc2ccc(F)cc2)[C@H]2c3cc(C(=O)N4CCCC4)n(CCc4ccc(OC)c(Br)c4)c3C[C@H]2CN1C(=O)c1ccccc1,0.436
28,COCCOC(=O)N1C(=O)[C@@]2(c3cc(C#CC4=CCCCC4)ccc31)[C@H](C(=O)N1CCN(c3ncccn3)CC1)[C@H]1C(=O)O[C@H](c3ccccc3)[C@H](c3ccccc3)N1[C@@H]2c1ccc(OCCO)cc1,0.415
